Data published in PubChem BioAssay (NCI).
Compounds without any hit were thinned out: in the full panel of roughly 83,000, 20% have a hit.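 Each cell line was grown in a 96-well plate and treated with one concentration of compound for 48 hours. Values below 10 were considered active.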 Values without a mark were called inactive. Activity calls are given as the source filed them.

How the values were obtained:
Test in all cases: NCI-60 one-dose screen, 48 h (100 = growth as untreated, 0 = no growth, -100 = all killed)
Settings in all cases: 10 µM unless noted
[1] = test system: T-47D breast
[2] = test system: BT-549 breast
[3] = test system: MDA-MB-435 melanoma
[4] = test system: SW-620 colon
[5] = test system: MCF7 breast
[6] = test system: HCT-116 colon
[7] = test system: HCC-2998 colon
[8] = test system: KM12 colon

**Q.** How did the growth [1] turn out when `CC1(C)CC[C@]2(C(=O)N3CCOCC3)CC[C@]3(C)C(=CC[C@@H]4[C@@]5(C)C/C(=C/c6ccccn6)C(=O)C(C)(C)[C@@H]5CC[C@]43C)[C@@H]2C1` was run?
**A.** 53.4%

**Q.** And the growth [2]?
**A.** 70%

**Q.** And the growth [3]?
**A.** 68.6%

**Q.** What about the growth [4] of the same molecule?
**A.** 69.6%

**Q.** And the growth [5]?
**A.** 44%

**Q.** And the growth [6]?
**A.** 34.9%

**Q.** And the growth [7]?
**A.** 81.4%

**Q.** What about the growth [8] of the same molecule?
**A.** 72.4%

**Q.** Which results are given for `Oc1ccc(CSc2nnc(-c3ccc(Cl)cc3)n2-c2ccccc2)c2cccnc12`?
**A.** growth [1]: 48.9%; growth [2]: 35.7%; growth [3]: 17.1%; growth [4]: 23.9%; growth [5]: 9.16% (active); growth [6]: 13.3%; growth [7]: 32.8%; growth [8]: 21.3%

**Q.** With `CN(C)CCNC(=O)c1ccc(-c2nc3ccc4[nH]ncc4c3c3c2CCC3)cc1` as the molecule, how does the growth [1] read?
**A.** 32.8%

**Q.** What about the growth [2] of the same molecule?
**A.** -19.5% (active)

**Q.** And the growth [3]?
**A.** 22.2%

**Q.** And the growth [4]?
**A.** 3.38% (active)

**Q.** And the growth [5]?
**A.** 1.36% (active)

**Q.** What about the growth [6] of the same molecule?
**A.** 2.43% (active)

**Q.** And the growth [7]?
**A.** 2.85% (active)

**Q.** What about the growth [8] of the same molecule?
**A.** 4.08% (active)

**Q.** Which results are given for `COc1ccc(N2C(=O)c3cc(Cl)ccc3NC2SCc2ccccc2)cc1` (stereo not given)?
**A.** growth [1]: 88.1%; growth [2]: 97.5%; growth [3]: 94.5%; growth [4]: 103%; growth [5]: 85.4%; growth [6]: 73.8%; growth [7]: 106%; growth [8]: 96.9%

**Q.** Which growth [1] does the source give for `COc1cc2nc(Cl)nc(Nc3cccc(C4=Nc5c(N)nc(N)nc5NC(c5ccc(F)cc5)C4)c3)c2cc1OC` (stereo not given) here?
**A.** 63.7%

**Q.** What about the growth [2] of the same molecule?
**A.** 78.1%

**Q.** What about the growth [3] of the same molecule?
**A.** 77.2%

**Q.** And the growth [4]?
**A.** 12.7%

**Q.** And the growth [5]?
**A.** -5.06% (active)

**Q.** What about the growth [6] of the same molecule?
**A.** -41.7% (active)

**Q.** And the growth [7]?
**A.** 22.9%

**Q.** What about the growth [8] of the same molecule?
**A.** 34.1%

**Q.** For `Cc1ccc(-n2cc(/C=N/NC(=O)c3nc(N)n[nH]3)c(-c3ccc(S(C)(=O)=O)cc3)n2)cc1`, which growth [1] is on record?
**A.** 97.5%

**Q.** And the growth [2]?
**A.** 101%

**Q.** What about the growth [3] of the same molecule?
**A.** 87.9%

**Q.** And the growth [4]?
**A.** 93.3%

**Q.** And the growth [5]?
**A.** 94.2%

**Q.** What about the growth [6] of the same molecule?
**A.** 104%

**Q.** And the growth [7]?
**A.** 115%

**Q.** What about the growth [8] of the same molecule?
**A.** 105%

**Q.** How did the growth [1] turn out when `O=C(Nc1ccc(Br)cc1)Nc1nc2ccc([N+](=O)[O-])cc2s1` was run?
**A.** -19% (active)

**Q.** What about the growth [2] of the same molecule?
**A.** -21.5% (active)

**Q.** What about the growth [3] of the same molecule?
**A.** -9.22% (active)

**Q.** And the growth [4]?
**A.** 3.15% (active)

**Q.** And the growth [5]?
**A.** 1.05% (active)

**Q.** What about the growth [6] of the same molecule?
**A.** 2.73% (active)

**Q.** What about the growth [7] of the same molecule?
**A.** 1.25% (active)

**Q.** And the growth [8]?
**A.** 0.616% (active)

**Q.** For `COc1cc(-c2nc(SCCC(C)C)nc(NNC(=O)c3ccncc3)c2C#N)cc(OC)c1OC`, which growth [1] is on record?
**A.** 43%

**Q.** And the growth [2]?
**A.** 104%

**Q.** And the growth [3]?
**A.** 90.1%

**Q.** What about the growth [4] of the same molecule?
**A.** 110%

**Q.** What about the growth [5] of the same molecule?
**A.** 74.7%

**Q.** And the growth [6]?
**A.** 84.5%

**Q.** And the growth [7]?
**A.** 92.1%

**Q.** What about the growth [8] of the same molecule?
**A.** 86.5%

**Q.** How did the growth [1] turn out when `NC(=O)c1c(NC(=O)c2ccc(F)cc2F)sc2c1CCC(=O)C2` was run?
**A.** 32.9%

**Q.** And the growth [2]?
**A.** 42.2%

**Q.** And the growth [3]?
**A.** 74.1%

**Q.** And the growth [4]?
**A.** 19.1%

**Q.** What about the growth [5] of the same molecule?
**A.** 51.8%

**Q.** And the growth [6]?
**A.** 11.3%

**Q.** And the growth [7]?
**A.** 89.5%

**Q.** And the growth [8]?
**A.** 17.2%

**Q.** `Cc1cc(C)cc(C(=O)Nc2cccc(C#Cc3cccc4[nH]nc(N)c34)c2)c1` was tested. Which growth [1] did it give?
**A.** 39.4%

**Q.** And the growth [2]?
**A.** 115%

**Q.** And the growth [3]?
**A.** 2.35% (active)

**Q.** And the growth [4]?
**A.** 38.6%

**Q.** What about the growth [5] of the same molecule?
**A.** 38.1%

**Q.** And the growth [6]?
**A.** 43.2%

**Q.** What about the growth [7] of the same molecule?
**A.** 57.7%

**Q.** What about the growth [8] of the same molecule?
**A.** 12.6%

**Q.** What does the source list for `CCOc1ccc(C(=O)Nc2ncc(Cc3ccc(F)cc3)s2)cc1`?
**A.** growth [1]: 34.1%; growth [2]: 57.1%; growth [3]: -16.1% (active); growth [4]: 26.1%; growth [5]: 19.1%; growth [6]: 13.2%; growth [7]: 15.5%; growth [8]: 16.7%

**Q.** With `CC[C@@H](CO)Nc1ccc2ncc(C#Cc3cncc(C(=O)Nc4ccc(CN5CCN(C)CC5)c(C(F)(F)F)c4)c3)n2n1` as the molecule, how does the growth [1] read?
**A.** -75.8% (active)

**Q.** And the growth [2]?
**A.** -91.7% (active)

**Q.** What about the growth [3] of the same molecule?
**A.** -88% (active)

**Q.** And the growth [4]?
**A.** -44.8% (active)

**Q.** And the growth [5]?
**A.** -69.6% (active)

**Q.** What about the growth [6] of the same molecule?
**A.** -92.5% (active)

**Q.** And the growth [7]?
**A.** -43.2% (active)

**Q.** What about the growth [8] of the same molecule?
**A.** -34.1% (active)

**Q.** How did the growth [1] turn out when `CS(=O)(=O)c1ccc(-c2nn(-c3ccccc3)cc2/C=N/NC(=O)c2nc(N)n[nH]2)cc1` was run?
**A.** 101%

**Q.** And the growth [2]?
**A.** 103%

**Q.** What about the growth [3] of the same molecule?
**A.** 91.9%

**Q.** What about the growth [4] of the same molecule?
**A.** 88.4%

**Q.** And the growth [5]?
**A.** 88.3%

**Q.** And the growth [6]?
**A.** 94.8%

**Q.** And the growth [7]?
**A.** 117%

**Q.** And the growth [8]?
**A.** 94.7%

**Q.** How did the growth [1] turn out when `O=C(NNc1nc2cc(F)c(F)cc2n2c(CN3CC4CNCC4C3)ccc12)c1cnccn1` (stereo not given) was run?
**A.** 20.8%

**Q.** What about the growth [2] of the same molecule?
**A.** 28.7%

**Q.** What about the growth [3] of the same molecule?
**A.** 25.3%

**Q.** And the growth [4]?
**A.** 23.7%

**Q.** And the growth [5]?
**A.** 10.9%

**Q.** What about the growth [6] of the same molecule?
**A.** 14.8%

**Q.** And the growth [7]?
**A.** 31.7%

**Q.** And the growth [8]?
**A.** 15.4%

**Q.** Which growth [1] does the source give for `N#Cc1ccccc1Cn1c2nc(=N)c3ccccc3c-2nc2ccccc21` here?
**A.** 66.8%

**Q.** And the growth [2]?
**A.** 88%

**Q.** What about the growth [3] of the same molecule?
**A.** 70%

**Q.** And the growth [4]?
**A.** 54.6%

**Q.** What about the growth [5] of the same molecule?
**A.** 34.7%

**Q.** And the growth [6]?
**A.** 46.9%

**Q.** And the growth [7]?
**A.** 60.2%

**Q.** And the growth [8]?
**A.** 60.7%
